Here are results for 24 compounds from PubChem BioAssay AID602366 (National Center for Advancing Translational Sciences (NCATS), 2012).

SMILES strings stand for the structures. Records with an inconclusive call do not appear. Active and inactive are the calls of the source. The call rests on the fitted dose curve; in most records, active means well fitted inhibition curve with a large enough effect; inconclusive means small, poorly fitted or top-dose-only effect; inactive means flat fitted curve, though single readings scatter.

This assay can be described thus: qHTS Assay for Inhibitors of Bacillus subtilis Sfp phosphopantetheinyl transferase (PPTase): SAR in B subtilis HM489. The note with it: B. subtilis HM489 whole-cell Sfp-dependent phenotype; series mostly up to 114 µM. An excerpt: The covalent attachment of a phosphopantetheinyl (4'-PP) arm to a variety of synthases and other proteins is a key posttranslational protein modification. The 4'-PP is installed on the proteins post-translationally from coenzyme A (CoA) on a conserved serine residue by action of phosphopantetheinyl transferase (PPTase) enzymes. Phosphopantetheinylation is essential for synthase activity, and removal of the PPTase gene precludes natural product synthesis in microorganisms, or in the case of fatty acid biosynthesis, renders the organism unviable. PPTase enzymes belong to a distinct structural superfamily. Within bacteria, these enzymes are grouped into two classes based upon primary structure, the AcpS-Type and Sfp-Type PPTases.
Sfp-type PPTases, corresponding to an activator of surfactin production in Bacillus subtilis, are responsible for modifying type I polyketide and nonribosomal peptide synthases of prokaryotes. Sfp-type PPTases are responsible for the activation of a variety of pathogen-associated virulence factors. Among these compounds are toxins such as mycolactone from Mycobacterium ulcerans, siderophores such as vibriobactin from Vibrio cholerae or mycobactin from Mycobacterium tuberculosis, as well as the mycolic acids which form the waxy cell wall of Mycobacteria. The biosyntheses of these natural products are considered attractive targets for drug design.
In search of small molecule Sfp-PPTase inhibitors, a fluorescence quenching assay was developed for detection of Bacillus subtilis Sfp-PPTase enzymatic activity in a miniaturized high-throughput format. The consensus ybbr acceptor peptide […] was N-terminally labeled with Black Hole Quencher-2 (BHQ-2) and used in combination with rhodamine-labeled coenzyme A as a co-substrate.
Phosphopantetheinyl transfer is a process essential to cellular viability and maintenance. Cellular permeable and stable compounds acting as PPTase inhibitors are anticipated to be antimicrobial agents in organisms with complimenting genotypes. […] This experiment evaluated a series of test compounds for antimicrobial activity with B. subtilis HM489 (genotype: acpS- and sfp+), a strain that contains a targeted lesion in the acpS locus and thus requires a functional Sfp gene product for viability. [Mootz HD, 2001] This strain is expected to be sensitized to cell-permeable Sfp inhibitors.
NIH Chemical Genomics Center [NCGC]
NIH Molecular Libraries Probe Centers Network [MLPCN]
Assay Submitter (PI): Michale Burkart, University of California, San Diego
Bacillus subtilis HM489 is maintained on lysogeny broth (LB) solidified by the addition of 1.5% w/v agar. Single colonies were used to LB medium (2 mL) and shaken overnight at 30 deg C. In the morning, this culture (100 uL) was used to seed a fresh LB medium (10 mL) and was shaken at 30 deg C until the culture OD600 reached 0.5. This culture was diluted 1:100 in fresh LB medium to provide the inoculum below.
Bacterial susceptibility.
LB medium (2 uL) is dispensed into wells of a sterile white 1536-well plate. Test compounds (23 nL) prepared as serial dilutions in DMSO are added to the plate by pintool transfer. Innoculum (2 uL) is added; the plates are covered with a vented Kalypsys assay lid and incubated at 30 deg C. After 5 h, Bac-Titer Glo (4 uL; Promega Corp, Madison, WI) is added to the plates. They are incubated 10 minutes at room temperature and then the luminescence detected in a ViewLux multimodal plate reader.
Turning to `Cc1cc(C)nc(NC(=S)N2CCN(c3ccc([N+](=O)[O-])cc3Cl)CC2)c1`, the Potency was 18.7 µM (active). In the case of `Cc1ccnc(NC(=S)N2CCCN(c3cccc(C(F)(F)F)c3)CC2)c1`, the Potency was 4.18 µM (active). `COc1cccc(NC(=S)N2CCN(c3ccc(Cl)c(Cl)c3)CC2)n1`: the Potency entry was “inactive”.

Consider `COc1ccnc(NC(=S)N2CCN(c3cccc(Cl)c3Cl)CC2)c1`, for which the Potency is 8.35 µM (active).

Take `Cc1ccnc(NC(=S)N2CC3CN(c4ncc(C(F)(F)F)cc4Cl)CC3C2)c1` (centres undefined): the Potency was 11.8 µM (active). To `Cc1ccnc(NC(=S)N2CCN(c3cccc(N(C)C)c3)CC2)c1` belongs 46.9 µM (active); to `Cc1ccnc(NC(=S)N[C@@H]2CCN(c3cccc(C(F)(F)F)c3)C2)c1`, 29.6 µM (active). In the case of `Cc1ccnc(NC(=S)N2CCN(c3cccc(C(F)(F)F)c3)CC2)c1`, the Potency is 10.5 µM (active).

For `COc1ccnc(NC(=S)N2CCN(c3ncc(C(F)(F)F)cc3Cl)CC2)c1`, the Potency is 6.63 µM (active). Regarding `S=C(Nc1cc(Cl)ccn1)N1CCN(c2cccc(Cl)c2Cl)CC1`, the Potency is 8.35 µM (active). On to `FC(F)(F)c1cccc(N2CCN(C(=S)Nc3cc(C(F)(F)F)ccn3)CC2)c1`, for which the Potency was 10.5 µM (active). Turning to `Cc1ccnc(NC(=S)N2CCCc3ccc(C(F)(F)F)cc32)c1`, the Potency result is “inactive”.

Regarding `Cc1cc(C)nc(NC(=S)N2CCN(c3ccc(F)c(F)c3F)CC2)c1`, the Potency is 21 µM (active).

Take `COc1ccnc(NC(=S)N2CCN(c3ccc(Cl)cc3Cl)CC2)c1`: the Potency was 10.5 µM (active). To `Cc1ccnc(NC(=S)N2CC3CN(c4cccc(C(F)(F)F)c4)CC3C2)c1` (centres undefined) belongs 5.27 µM (active); to `Cc1cc(C)nc(NC(=S)N2CC3CN(c4ccc(Cl)cc4C(F)(F)F)CC3C2)c1` (centres undefined), 9.37 µM (active). To `Cc1ccnc(NC(=S)N2CCN(c3cc(C(F)(F)F)cc(C(F)(F)F)c3)CC2)c1` belongs 11.8 µM (active).

For the compound `Cc1cc(C)nc(NC(=S)N2CCN(c3ncccc3C#N)CC2)c1`, the Potency result was “inactive”. As for `Cc1cc(C)nc(NC(=S)N2CCN(c3cc(Br)cc(C(F)(F)F)c3)CC2)c1`, the figure is 4.69 µM (active); as for `FC(F)(F)c1cc(N2CCN(C(=S)Nc3cc(Cl)ccn3)CC2)cc(C(F)(F)F)c1`, 4.18 µM (active); as for `Cc1cc(C)nc(NC(=S)N2CCN(c3ccc(Cl)cc3Cl)CC2)c1`, 29.6 µM (active). As for `CSC(Cc1ccc(Cl)cc1)C(=O)Nc1ccc(Cl)cc1C(=O)O` (centres undefined), the Potency is 26.4 µM (active). On to `Cc1ccnc(NC(=S)Nc2cccc(C(F)(F)F)c2)c1`, for which the Potency is 10.5 µM (active). As for `Cc1cc(C)nc(NC(=S)N2CCN(c3ccc(Cl)c(Cl)c3)CC2)c1`, the figure is 26.4 µM (active).
